Laboratory results taken from the supplement of paper PMC11060735.
Values joined by “and” are separate entries in the source; they are usually repeats but may differ in a detail not shown here. Identical values can stand only once. ± gives the standard deviation of the averaged measurements. The full ranking holds about 1,800 compounds; the median of “GFP- (p16Ink4a-) cell count relative to negative-control wells” is about 0.99, and the lowest 2% start at about 0.5. Many of the other results were omitted from the sample, so the lowest values are more common in it than they were.

Each compound was assayed on mouse p16Ink4a+/- lung fibroblasts (INKBRITE, bleomycin-injured) (assay: GFP- (p16Ink4a-) cell count relative to negative-control wells (fold of vehicle); higher = more p16Ink4a- cells surviving). Conditions: 1 µM; 3 days.

SMILES	GFP-
COc1cc2nccc(Oc3ccc(NC(=O)Nc4ccc(F)cc4F)c(F)c3)c2cc1OC	0.466
Cn1ncnc1[C@H]1c2nnc(O)c3cc(F)cc(c23)N[C@@H]1c1ccc(F)cc1	0.616 ± 0.066
CC(C)c1ccc(NC(=O)Cn2cnc3c2c(=O)n(C)c(=O)n3C)cc1	0.98
Cc1ccc(Nc2nccc(N(C)c3ccc4c(C)n(C)nc4c3)n2)cc1S(N)(=O)=O [Pazopanib]	0.999 and 1.07
Nc1ncn([C@@H]2O[C@H](CO)[C@@H](O)[C@H]2O)c(=O)n1 [5-azacytidine, Azacitidine]	0.758 ± 0.04
Cc1onc(-c2c(Cl)cccc2Cl)c1C(=O)N[C@@H]1C(=O)N2[C@@H]1SC(C)(C)[C@@H]2C(=O)O [Dicloxacillin]	0.966
Cc1cccc(C)c1OCC(=O)N[C@@H](Cc1ccccc1)[C@@H](O)C[C@H](Cc1ccccc1)NC(=O)[C@H](C(C)C)N1CCCNC1=O [Lopinavir]	0.947
O=C1c2cccc(O)c2C(=O)c2c(O)cc(CO)cc21 [Aloe-emodin]	1.13
CC(C)C1CCC(C(=O)N[C@H](Cc2ccccc2)C(=O)O)CC1 (some centres undefined) [Nateglinide]	1.06
COc1cc(N2CCC(N(C)C)CC2)ccc1Nc1ncc(Cl)c(Nc2ccccc2P(C)(C)=O)n1	1.08
COc1c2ccoc2cc2oc(=O)ccc12 [Bergapten]	1.08
C[C@H]1C[C@@H]2[C@H]([C@@H](O)C[C@@]3(C)[C@H]2CC[C@]3(O)C(=O)CO)[C@@]2(C)C=CC(=O)C=C12 [Methylprednisolone]	0.847
Cc1[nH]c(/C=C2\C(=O)Nc3ccc(S(=O)(=O)Cc4c(Cl)cccc4Cl)cc32)c(C)c1C(=O)N1CCC[C@@H]1CN1CCCC1	0.404
Cc1cc(NS(=O)(=O)c2ccc(N)cc2)no1 [Sulfamethoxazole]	0.967
N#Cc1ccc2[nH]cc(CCCCN3CCN(c4ccc5oc(C(N)=O)cc5c4)CC3)c2c1 [Vilazodone]	1.07
CCNC(=O)c1[nH]nc(-c2cc(Cl)c(O)cc2O)c1-c1ccc(OC)cc1	0.89
CC(C)C[C@H](NC(=O)CNC(=O)c1cc(Cl)ccc1Cl)B(O)O [Ixazomib]	0.394
Nc1ccc(S(=O)(=O)Nc2ccccn2)cc1 [Sulfapyridine]	0.965
C[C@]12CC[C@@H]3c4ccc(O)cc4C[C@@H](CCCCCCCCCS(=O)CCCC(F)(F)C(F)(F)F)[C@H]3[C@@H]1CC[C@@H]2O (some centres undefined) [Fulvestrant]	1.15
CN1CC[C@H](c2c(O)cc(O)c3c(=O)cc(-c4ccccc4Cl)oc23)[C@H](O)C1 [Flavopiridol]	0.326
CN1CCOC(c2ccccc2)c2ccccc2C1 (centres undefined) [Nefopam]	1.1
Oc1cc2c(cc1O)[C@@H]1c3ccc(O)c(O)c3OC[C@]1(O)C2 [Hematoxylin]	0.962
Nc1cc(C(Cl)=C(Cl)Cl)c(S(N)(=O)=O)cc1S(N)(=O)=O [Clorsulon]	1.08
N=C(N)Nc1ccc(C(=O)Oc2ccc3cc(C(=N)N)ccc3c2)cc1 [Nafamostat]	1.16
